Screening results deposited in PubChem BioAssay by several laboratories.
Only some compounds are listed: those with a hit (about 1.6% of all), similar ones and a draw of the others.
PfHsp40 yeast: compounds rescuing yeast from Plasmodium falciparum HSP40 toxicity; S. cerevisiae expressing PfHsp40, growth rescue, ATP luminescence; growth rescue, % at 12.5 µM; 340,000 tested, 0.68% active; AID 504582; in the data active means growth rescue above about 28%, passing the limit was not always enough; inconclusive means no clear call, values can overlap the other calls;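 further: yeast W303a lacking pdr1 and pdr3 grown in galactose medium; growth measured after three days at 30 °C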
PriA SSB inh: blocks PriA binding to SSB C-terminal tail. AlphaScreen SSBct-PriA binding, biotinylated peptide. inhibition, % at 33 µM. 430,000 tested, 0.6% active. AID 1272365; in the data active means inhibition mostly above about 37%, no sharp cut-off; inactive means mostly below about 20%;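 further: plate controls were negative control peptide for no effect and reference peptide for full effect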
Vc quorum ag: inducers of Vibrio cholerae quorum light production without autoinducers | V. cholerae BH1578 lux reporter, luminescence, 6 h | activation, % at 18.7 µM | 350,000 tested, 0.16% active; in the data active means activation mostly above about 9.7%, no sharp cut-off; inconclusive means no clear call, values can overlap the other calls; inactive means mostly below about 3.7%
PrP UTR inh: inhibition of PrP 5' UTR reporter expression; AID 488862; 340,000 tested, 0.35% active; inhibition, % (concentration not given with the values); cell-based PrP 5' UTR mRNA reporter, plate reader; in the data active means inhibition above about 52%; further: 0 = median of the neutral control wells
PrPC TRFRET: inhibitors of human cell surface prion protein PrPC. P04156. 370,000 tested, 0.43% active. inhibition, % at 13.8 µM. TR-FRET read-out; in the data active means inhibition above about 24%; further: 0% = median of the test wells and 100% = reference compound wells
SARS 3CLpro inh: SARS-CoV 3CLpro protease inhibition | 290,000 tested, 0.14% active | inhibition, % at 6 µM | recombinant SARS-CoV 3CLpro, quenched FRET peptide cleavage; in the data active means inhibition above about 12%
Starred values were filed as active, the others as inactive; i = inactive; ? = inconclusive; / = not tested or not shown; ! = not active in a repeat.

SMILES | PfHsp40 yeast | PriA SSB inh | Vc quorum ag | PrP UTR inh | PrPC TRFRET | SARS 3CLpro inh
Cc1cc(C)n(-c2nnc(C)c(=O)[nH]2)n1 | 0 | 74* | 0 | -19 | -1 | 2
CCNc1ccc(Br)cc(C(=O)/C=C/c2ccc3c(c2)OCO3)c1=O | 37* | 3 | -12 | -26 | -4 | -3
CCCNS(=O)(=O)c1ccc(CCC(=O)Nc2cc(Cl)ccc2Oc2ccccc2)cc1 | 0 | -12 | 0 | 3 | 7 | 3
Fc1cccc(CCN2C(=S)NC[C@@H]2CC2CCCCC2)c1 | 122* | -23 | i | -3 | 8 | /
CC(C)C1S/C(=N/N=C/c2ccco2)NC1=O (stereo unspecified) | 58* | / | -2 | -27 | 1 | 0
COc1ccc(-c2cc(C(=O)N3CCN(c4ccccc4F)CC3)c3ccccc3n2)c(OC)c1 | 376* | -4 | -1 | -9 | 2 | 0
CCCCC(=O)Nc1nc(-c2ccc3c(c2)OCCO3)cs1 | / | 3 | / | / | / | /
O=C(NC1CCCC1)C(=O)N1CCN(Cc2ccccc2)CC1 | / | -23 | / | / | / | /
O=C(c1ccc(Cn2ccnc2)cc1)N1CCCC[C@H](c2ccc(F)cc2)C1 | / | 32* | / | / | / | /
COc1ccc(C)cc1S(=O)(=O)NCCc1ccc2c(c1)CCCN2C | / | 65* | / | / | / | /
CCCn1c(O)c(N=NC(=O)CNC(=O)/C=C/c2ccc(OC)cc2)c2ccccc21 | 1 | -7 | 80* | -1 | -5 | 4
O=S(=O)(NCC1CCCO1)c1ccc(Br)cc1 (stereo unspecified) | 35* | -3 | i | -11 | 0 | 0
CCCc1ccc(C(C)NC(=S)NC2CCCCC2)cc1 (stereo unspecified) | 159* | -33 | 8 | -3 | 14 | -3
O=c1c(-c2cccc3ccccc23)[n+]([O-])c2ccccc2n1O | 81* | 8 | -1 | -9 | -2 | -3
CCOC(=O)N1CCC(c2cc(=O)n3[nH]c(C)c(-c4ccc(F)cc4)c3n2)CC1 | -1 | 55* | 0 | -22 | 1 | 2
CCOC(=O)CSc1nc(-c2ccccn2)ncc1OC | -1 | 83* | 1 | -18 | -6 | -6
CC(=O)NC1C(=O)N(CCN2CCOCC2)c2ccc(C)cc21 (stereo unspecified) | -3 | -9 | 2 | -11 | / | 54*
O=C(Nc1nnc(-c2ccc(Br)cc2)s1)c1ccccc1C(F)(F)F | / | -7 | / | / | / | /
COC(=O)N1CCc2ccc(NC(=O)CSCc3ccccc3)cc2C1 | / | -3 | / | / | / | /
O=C(Nc1ccc(OCC(=O)N2CCOCC2)cc1)c1ccccc1F | 0 | -9 | 1 | -28 | 5 | 1
O=C1CC(NC(=O)c2ccccc2)C(=O)O1 (stereo unspecified) | / | 8 | / | / | / | /
CCN(CC)CCN(C(=O)c1ccc(C(=O)c2ccccc2)cc1)c1nc2c(C)cccc2s1 | / | 15 | / | / | / | /
ON=C(c1ccc(Cl)cc1Cl)c1ncc(C(F)(F)F)cc1Cl | / | -13 | / | / | / | /
Nc1ccccc1O | 60* | 1 | 0 | -16 | / | /
C=CCNC(=O)Nc1cn(CC)c2ccccc12 | / | -2 | / | / | / | /
SMILES | PfHsp40 yeast | PriA SSB inh | Vc quorum ag | PrP UTR inh | PrPC TRFRET | SARS 3CLpro inh
O=S(=O)(c1ccc(Cl)s1)N1CCN(c2ccc(-c3ccccn3)nn2)CC1 | / | 55* | / | / | / | /
c1ccc(-c2cnc(-c3ccccn3)nn2)cc1 | 5 | 69* | 5 | -30 | -13 | /
CC(C)(C)OC(=O)C[C@@H]1C/C=C/C[C@@H](CC(=O)NCCO)C(=O)N2CCC[C@H]2COC1=O | / | -1 | / | / | / | /
COc1cc(/C=N\NC(=O)Cn2nnc3ccccc32)ccc1OCc1ccccc1 | / | 6 | / | / | / | /
Cc1sccc1C(N)=O | / | -12 | / | / | / | /
O=C(Oc1cccc2c(OC(=O)N3CCOCC3)cccc12)N1CCOCC1 | 0 | -10 | -6 | -15 | -4 | -8
CC1Cc2ccccc2N1C(=O)c1ccc(N2CCCC2)c([N+](=O)[O-])c1 (stereo unspecified) | 4 | 46* | 0 | -4 | -9 | 6
O=C(COC(=O)c1ccc(O)cc1)NC1CCCC1 | 3 | -20 | i | -14 | -2 | 3
CCCCCCN1N=C(C)C(C(=O)c2ccc(Cl)cc2)C1=O (stereo unspecified) | 519* | 12 | 0 | -10 | 5 | -2
C[C@]12C(=O)N(c3ccc(F)cc3)C(=O)N1[C@H]1c3ccccc3OC[C@@H]1[C@H]2c1ccccc1 | 94* | -13 | -1 | -6 | 8 | /
O=C(N/N=C/c1c(O)ccc2ccccc12)c1ccc[n+](CCO)c1 | ? | / | 0 | 8 | -15 | 3
O=S(=O)(CCC(F)(F)F)Nc1cnc2ccnn2c1 | / | -10 | / | / | / | /
COc1cccc2sc(N3CCN(C(=O)c4ccc5c(c4)CCCC5)CC3)nc12 | / | -1 | / | / | / | /
O=C(NCCN1CCOCC1)c1ccc(Cl)c(S(=O)(=O)N2CCCC2)c1 | -1 | 39* | -1 | -20 | 4 | -2
CCCCC(=O)NNC(=S)NC(=O)c1ccc([N+](=O)[O-])cc1 | 0 | 5 | i | 7 | -10 | 5
O=C(Nc1cccc(C(F)(F)F)c1)Oc1ccc(Cl)c2cccnc12 | 125* | 2 | -1 | -4 | 10 | 5
CC(=NNc1nc2ccccc2[nH]1)c1ccc2c(c1)OCCO2 | / | 42* | / | / | / | /
COc1ccc(CNC(=O)CN(Cc2ccccc2)S(=O)(=O)c2ccc(Cl)cc2)cc1 | 2 | -15 | 0 | -9 | 15 | 0
c1ccc2c(CNc3ccc(CNc4ncn[nH]4)cc3)cccc2c1 | 1 | 40* | / | -9 | 9 | 2
Cc1cc(N=Nc2ccc(Cl)cc2)cc(CN2CCCC2)c1O | -1 | 72* | 0 | -26 | 2 | 1
O=C(CSc1n[nH]c(-c2ccccn2)n1)Nc1ccccc1 | -2 | 82* | 0 | -19 | 4 | 2
COc1cc(S(=O)(=O)NC2CCCCC2C)ccc1F (stereo unspecified) | 98* | -5 | i | -12 | -5 | 3
Cn1c(=O)c(C(=O)NNC(=O)c2ccccc2Br)c(O)c2ccccc21 | -1 | -10 | 1 | -30 | -7 | 4
c1ccc(CNCCN2CCNCC2)nc1 | 4 | 38* | 1 | -2 | -1 | 1
Cc1cccc(Nc2nc(-c3ccc(O)cc3O)cs2)n1 | 121* | 15 | i | -56 | 8 | -3
SMILES | PfHsp40 yeast | PriA SSB inh | Vc quorum ag | PrP UTR inh | PrPC TRFRET | SARS 3CLpro inh
Cc1ccc2oc(C(=O)N(Cc3ccc(N(C)C)cc3)C3CCS(=O)(=O)C3)c(C)c2c1 (stereo unspecified) | 0 | 43* | 0 | -70 | -6 | 2
Cc1ccc(Nc2nc(N(C)C)nc3[nH]ncc23)cc1C | / | -11 | / | / | / | /
Cc1cc(N/N=C/c2ccccc2[N+](=O)[O-])nc(-n2nc(C)cc2C)n1 | 55* | i | i | -13 | 8 | 1
Cc1cc(C(F)(F)F)nc(CCNC(=O)Cc2ccc(S(=O)(=O)C(C)C)cc2)n1 | / | -17 | / | / | / | /
Cc1ccc(S(=O)(=O)C(CC(=O)c2ccc(Br)cc2)c2ccco2)cc1 (stereo unspecified) | / | -2 | / | / | / | /
CC(=O)c1cccc(S(=O)(=O)NCc2ccc([C@@H](O)c3ccco3)s2)c1 | / | 1 | / | / | / | /
COc1ccc2nc(N(CCN(C)C)C(=O)c3ccc(C(=O)c4ccccc4)cc3)sc2c1 | 0 | 50* | 0 | -16 | -3 | -2
O=C(NCCN1CCOCC1)C(=O)NCC1CCN(Cc2ccco2)CC1 | / | -4 | / | / | / | /
Nc1nc2c(s1)CCc1ccccc1-2 | 2 | 56*! | -1 | -31 | 1 | -4
